Measurements from the supplement of paper PMC9135407.
Structures can show the parent of a compound that is named as a salt. Among all 5,800 compounds or so, about 620 (11%) showed activity. The list comes from a sample in which actives are over-represented; it also holds similar structures and randomly drawn compounds. Unmarked numbers belong to inactive results.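 The calls were made as follows: active = score above a cut-off or among the top three wells of a plate; in these data no inactive exceeds 0.85.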

Test system: primary human hepatic stellate cells (donor 1)
Experiment: scaled lipid accumulation score (0 = DMSO-like, 1 = nortriptyline-like); higher = stronger HSC inactivation (lipid re-accumulation), active = hit call of the paper
Settings: 48 h
[1] = library stock concentration: 10 mM
[2] = library stock concentration: 80 uM
[3] = library stock concentration: 400 uM
[4] = library stock concentration: 3.33 mM
[5] = library stock concentration: 2 mM
[6] = library stock concentration: 1 mM

COC(=O)C(C)(N)Cc1ccc(O)cc1 (racemic) [alpha-Methyl-DL-tyrosine methyl ester hydrochloride]
scaled lipid accumulation score [1]: ≤ -0.019

CN1CCC(CNc2ccc3ncc(-c4cccc(OC(F)(F)F)c4)n3n2)CC1 [listing 1 of 2 here]
scaled lipid accumulation score [2]: 0.117
scaled lipid accumulation score [3]: 0.23
scaled lipid accumulation score [1]: 0.47

CN1CCC(CNc2ccc3ncc(-c4cccc(OC(F)(F)F)c4)n3n2)CC1 [SGI-1776 free base]
scaled lipid accumulation score [4]: 0.774
scaled lipid accumulation score [1]: 0.181

CN1CCC(CNc2ccc3ncc(-c4cccc(OC(F)(F)F)c4)n3n2)CC1 [listing 2 of 2 here]
scaled lipid accumulation score [5]: 1.4 (active)

CCCCC/C=C\C/C=C\C/C=C\C/C=C\CCCC(=O)NC[C@]1(C)CCC[C@]2(C)c3ccc(C(C)C)cc3CC[C@@H]12 [Arachidonic Acid Leelamide]
scaled lipid accumulation score [6]: 0.002

CCCCCCCCCCCCCCCC(=O)NC(CO)CO [Palmitoyl Serinol]
scaled lipid accumulation score [6]: 0.026

O=C(Nc1ccncc1)Nc1c(Cl)cc(Cl)cc1Cl [Rho Kinase Inhibitor II]
scaled lipid accumulation score [4]: ≤ 0

Cc1cc(C)c(Nc2ccnc(Nc3ccc(C#N)cc3)n2)c(C)c1 [Dapivirine (TMC120)] [listing 1 of 2 here]
scaled lipid accumulation score [1]: 1.08 (active)

Cc1cc(C)c(Nc2ccnc(Nc3ccc(C#N)cc3)n2)c(C)c1 [Dapivirine (TMC120)] [listing 2 of 2 here]
scaled lipid accumulation score [4]: 0.243

Cc1cc(/C=C/C#N)cc(C)c1Nc1ccnc(Nc2ccc(C#N)cc2)n1 [Rilpivirine]
scaled lipid accumulation score [4]: ≤ -0.009
scaled lipid accumulation score [1]: ≤ 0

Cc1ccccc1-c1cccc(N2CCC(N3CCN(C)C(C)C3)CC2)c1 (centres undefined)
scaled lipid accumulation score [1]: 1.05 (active)

O=C(O)CCC/C=C\C[C@@H]1[C@@H](/C=C/[C@H](O)CCc2ccccc2)[C@H](O)C[C@@H]1O [15(R)-17-phenyl trinor Prostaglandin F2.alpha.]
scaled lipid accumulation score [6]: ≤ 0

CN(Cc1ccccc1)C(=O)[C@H](Cc1ccc2ccccc2c1)NC(=O)[C@@H]1CCCN1C(=O)Nc1ccccc1[N+](=O)[O-]
scaled lipid accumulation score [1]: 0.005

CN(Cc1ccccc1)C(=O)[C@H](Cc1ccc2ccccc2c1)NC(=O)[C@@H]1C[C@@H](O)CN1C(=O)c1cn(C)c2ccccc12
scaled lipid accumulation score [1]: 0.019

CNC(=O)[C@@H](Cc1ccccc1)N(C)C(=O)[C@@H](Cc1ccc2ccccc2c1)N(C)C(=O)/C=C/CC(C)(C)N.CNC(=O)[C@@H](Cc1ccccc1)N(C)C(=O)[C@@H](Cc1ccc2ccccc2c1)N(C)C(=O)/C=C/CC(C)(C)N.O=C(O)/C=C/C(=O)O [Tabimorelin]
scaled lipid accumulation score [1]: 1.3 (active)

CCCCCCCCCCCCC/C=C/[C@@H](O)[C@H](CO)NC(=O)CCCCCCCCCCCCCCC [C16 Ceramide]
scaled lipid accumulation score [6]: ≤ -0.021

COc1ccc2cc3[n+](cc2c1OC)CCc1cc2c(cc1-3)OCO2 [Berberine chloride]
scaled lipid accumulation score: ≤ 0
scaled lipid accumulation score [1]: ≤ 0

C[n+]1cc2c3c(ccc2c2ccc4cc5c(cc4c21)OCO5)OCO3 [Sanguinarine chloride]
scaled lipid accumulation score [1]: 0.196

C[n+]1cc2c3c(ccc2c2ccc4cc5c(cc4c21)OCO5)OCO3 [Sanguinarine]
scaled lipid accumulation score: 0.869 (active)

COc1ccc2cc3[n+](cc2c1OC)CCc1cc2c(cc1-3)OCO2 [Berberine HCl]
scaled lipid accumulation score [4]: ≤ 0
scaled lipid accumulation score [1]: ≤ 0

C[n+]1cc2c3c(ccc2c2ccc4cc5c(cc4c21)OCO5)OCO3 [Sanguinarine sulfate]
scaled lipid accumulation score (library stock concentration: 4.7 mM): 0.693
scaled lipid accumulation score [1]: 0.287

CC#CCC(C)C(=O)/C=C/[C@@H]1[C@H]2C/C(=C/CCCC(=O)O)C[C@H]2C[C@H]1O (some centres undefined) [15-keto Iloprost]
scaled lipid accumulation score [6]: ≤ 0

CC(C)OC(=O)CCC/C=C\C[C@@H]1[C@@H](/C=C/C(=O)COc2cccc(C(F)(F)F)c2)[C@H](O)C[C@@H]1O [15-keto Fluprostenol isopropyl ester]
scaled lipid accumulation score [6]: ≤ 0

CC1CC2C3CCC4=CC(=O)C=CC4(C)C3(F)C(O)CC2(C)C1C(=O)CO (centres undefined)
scaled lipid accumulation score [1]: ≤ 0

COc1cc2ncnc(Nc3ccc(F)c(Cl)c3)c2cc1NC(=O)/C=C/CN1CCCCC1
scaled lipid accumulation score [2]: ≤ -0.016
scaled lipid accumulation score [3]: 0.274
scaled lipid accumulation score [1]: 0.219

COc1cc2ncnc(Nc3ccc(F)c(Cl)c3)c2cc1NC(=O)C=CCN1CCCCC1 [listing 1 of 2 here]
scaled lipid accumulation score [4]: 1.08 (active)

COc1cc2ncnc(Nc3ccc(F)c(Cl)c3)c2cc1NC(=O)C=CCN1CCCCC1 [listing 2 of 2 here]
scaled lipid accumulation score [5]: 0.903 (active)
scaled lipid accumulation score [1]: 1.47 (active)

CNC(=O)CN1CCC(Oc2cc3c(Nc4cccc(Cl)c4F)ncnc3cc2OC)CC1 [AZD8931 (Sapitinib)]
scaled lipid accumulation score [4]: 0.28
scaled lipid accumulation score [1]: 0.713

O=C1/C(=C/c2cccs2)CCC/C1=C\c1cccs1
scaled lipid accumulation score [1]: ≤ 0

CC(=O)N1CCN(c2ccc(OCC3COC(Cn4ccnc4)(c4ccc(Cl)cc4Cl)O3)cc2)CC1 (centres undefined) [Ketoconazole]
scaled lipid accumulation score: 0.131
scaled lipid accumulation score [4]: 0.086

CC(=O)N1CCN(c2ccc(OCC3COC(Cn4ccnc4)(c4ccc(Cl)cc4Cl)O3)cc2)CC1 (centres undefined)
scaled lipid accumulation score [1]: 0.048

CC(=O)Oc1c(C)c(C)c2c(c1C)CCC(C)(CCCC(C)CCCC(C)CCCC(C)C)O2 (stereo not drawn) [Alpha-tochopheryl acetate]
scaled lipid accumulation score [1]: 0.117

O=C1NC(=O)c2c1c1c3ccccc3[nH]c1n1cncc21 [Isogranulatimide]
scaled lipid accumulation score [4]: ≤ 0

CCCCC[C@H](O)/C=C/[C@@H]1[C@@H](C/C=C\CCCC(=O)OC(C)C)[C@@H](O)C[C@H]1O [Prostaglandin F2.alpha. isopropyl ester]
scaled lipid accumulation score [6]: ≤ 0

O=C(O)CC/C=C\C[C@H]1CO[C@@H](c2ccccc2Cl)O[C@H]1c1ccccc1O
scaled lipid accumulation score [1]: ≤ 0

C=C1/C(=C\C=C2/CCC[C@]3(C)[C@@H]([C@H](C)CCCC(C)(C)O)CC[C@@H]23)C[C@@H](O)C[C@@H]1O [1?,25-Dihydroxyvitamin D3]
scaled lipid accumulation score [6]: 0.004

C=C1/C(=C\C=C2/CCC[C@]3(C)[C@@H]([C@H](C)CCCC(C)C)CC[C@@H]23)C[C@@H](O)C[C@@H]1O [Alfacalcidol]
scaled lipid accumulation score [4]: ≤ 0
scaled lipid accumulation score (library stock concentration: 5 mM): ≤ -0.006

C=C1/C(=C\C=C2/CCC[C@]3(C)[C@@H]([C@H](C)CCCC(C)(C)O)CC[C@@H]23)C[C@@H](O)C[C@@H]1O
scaled lipid accumulation score [1]: ≤ 0

C=C1/C(=C\C=C2/CCC[C@]3(C)[C@@H]([C@H](C)CCCC(C)(C)O)CC[C@@H]23)C[C@@H](O)C[C@@H]1O [Calcitriol]
scaled lipid accumulation score [4]: ≤ 0
scaled lipid accumulation score (library stock concentration: 4.8 mM): 0.018
scaled lipid accumulation score [1]: ≤ 0

C=C1C(=CC=C2CCC[C@]3(C)[C@@H]([C@H](C)CCCC(C)C)CC[C@@H]23)C[C@@H](O)C[C@@H]1O [Alfacalcidol]
scaled lipid accumulation score [1]: 1.03 (active)

O=C(c1cc2cc(O)ccc2[nH]1)c1cc2cc(O)ccc2[nH]1 [Flt-3 Inhibitor II]
scaled lipid accumulation score [4]: ≤ 0

Nc1ccccc1NC(=O)c1ccc(CNc2nccc(-c3cccnc3)n2)cc1 [Mocetinostat] [listing 1 of 2 here]
scaled lipid accumulation score [5]: 0.728 (active)
scaled lipid accumulation score [1]: 0.648 (active)

Nc1ccccc1NC(=O)c1ccc(CNC(=O)OCc2cccnc2)cc1
scaled lipid accumulation score [2]: ≤ 0
scaled lipid accumulation score [3]: ≤ 0
scaled lipid accumulation score [6]: 0.014
scaled lipid accumulation score [5]: ≤ 0
scaled lipid accumulation score [1]: 0.628

Nc1ccccc1NC(=O)c1ccc(CNc2nccc(-c3cccnc3)n2)cc1 [Mocetinostat (MGCD0103)] [listing 1 of 2 here]
scaled lipid accumulation score [4]: 0.974 (active)

CC(=O)Nc1ccc(C(=O)Nc2ccccc2N)cc1 [CI994 (Tacedinaline)]
scaled lipid accumulation score [4]: ≤ 0
scaled lipid accumulation score [1]: 0.161

Nc1ccccc1NC(=O)c1ccc(CNc2nccc(-c3cccnc3)n2)cc1 [Mocetinostat] [listing 2 of 2 here]
scaled lipid accumulation score [2]: ≤ 0
scaled lipid accumulation score [3]: ≤ 0

Nc1ccccc1NC(=O)c1ccc(CNC(=O)OCc2cccnc2)cc1 [Entinostat (MS-275)]
scaled lipid accumulation score [4]: 0.152
scaled lipid accumulation score [1]: 0.418

Nc1ccccc1NC(=O)c1ccc(CNc2nccc(-c3cccnc3)n2)cc1 [Mocetinostat (MGCD0103)] [listing 2 of 2 here]
scaled lipid accumulation score [1]: 0.769

O=C(Nc1ccc(Cl)cc1)c1ccccc1NCc1ccncc1 [VEGF Receptor Tyrosine Kinase Inhibitor II]
scaled lipid accumulation score [4]: ≤ 0

COC(=O)C(N)Cc1ccc(Cl)cc1 (racemic) [DL-p-Chlorophenylalanine methyl ester hydrochloride]
scaled lipid accumulation score [1]: ≤ 0

CCCCCCCC/C=C\CCCCCCCC(=O)OC[C@@H](O)COP(=O)(O)O [1-Oleoyl Lysophosphatidic Acid (sodium salt)]
scaled lipid accumulation score [6]: ≤ 0

CCCCCCCC/C=C\CCCCCCCC(=O)OC[C@@H](O)COP(=O)(O)O [1-Oleoyl Lysophosphatidic Acid]
scaled lipid accumulation score [6]: ≤ 0

CCCCCCCCCCOc1ccc(OCC(=O)Cn2cc(C(=O)OC)c3cc(C(=O)O)ccc32)cc1
scaled lipid accumulation score [6]: ≤ 0

CCCCCCC(Sc1nc(Cl)cc(NCc2ccc(-c3ccccc3)cc2)n1)C(=O)O (centres undefined)
scaled lipid accumulation score [6]: ≤ 0

CCCCCC(=O)CCC1C(=O)C=CC1C/C=C\CCCC(=O)O (centres undefined) [13,14-dihydro-15-keto Prostaglandin J2]
scaled lipid accumulation score [6]: ≤ 0

CCCCC[C@H](O)/C=C/[C@H]1OC(O)C[C@H](O)[C@@H]1C/C=C\CCCC(=O)O (some centres undefined) [Thromboxane B2]
scaled lipid accumulation score [6]: ≤ 0

CC(C)CCN1C(=O)N(CCN(C)C)C(=O)C12CCN(Cc1cn(C)c3ccccc13)CC2
scaled lipid accumulation score [1]: 0.692 (active)

C[C@@H]1[C@H](O)[C@@H](C)/C=C/C=C/C=C/C=C/C=C/C=C/C=C/[C@H](O[C@@H]2O[C@H](C)[C@@H](O)[C@H](N)[C@@H]2O)C[C@@H]2O[C@](O)(C[C@@H](O)C[C@@H](O)[C@H](O)CC[C@@H](O)C[C@@H](O)CC(=O)O[C@H]1C)C[C@H](O)[C@H]2C(=O)O [Amphotericin b]
scaled lipid accumulation score [1]: ≤ 0

C[C@@H]1[C@H](O)[C@@H](C)/C=C/C=C/C=C/C=C/C=C/C=C/C=C/[C@H](O[C@@H]2O[C@H](C)[C@@H](O)[C@H](N)[C@@H]2O)C[C@@H]2O[C@](O)(C[C@@H](O)C[C@@H](O)[C@H](O)CC[C@@H](O)C[C@@H](O)CC(=O)O[C@H]1C)C[C@H](O)[C@H]2C(=O)O [Amphotericin B]
scaled lipid accumulation score: 0.003
scaled lipid accumulation score [4]: 0.002
scaled lipid accumulation score [1]: ≤ 0
